Assay outcomes: PubChem BioAssay, Broad Institute
Vif inh: blocks HIV Vif function; AID 602346; HEK293T cells, Vif self-association by quenched fluorescence, imaging, 24 h; 340,000 compounds, 0.35% hits; inhibition, % at 7.49 µM; in the data active = inhibition above about 50%, passing the limit was not always enough
F508del corr: CFTR F508del correction in bronchial cells | AID 720511 | activity (quench increase), % at 7.58 µM | 350,000 compounds, 0.36% hits | CFBE cells, YFP halide quenching; stimulated with forskolin plus potentiator P3; % fluorescence drop versus neutral controls;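 active = mean added fluorescence quench of at least 8% versus neutral control, with both replicates also reaching 8%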;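 note: cells transiently co-express mutant CFTR-F508del with the halide-sensitive YFP; corrector assay measuring rescue of mutant channel to the surface after 24 h compound exposure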
FGF22 binding: shifts melting point of recombinant human FGF22; AID 651658; recombinant FGF22 thermal shift, SYPRO orange fluorescence; percent of sucrose octasulfate shift, DMSO zero; activity (Tm shift, normalised), % at 9.99 µM; Q9HCT0; 340,000 compounds, 1.5% hits;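 active = mean Tm shift, scaled 0 neutral to 100 positive control, at about 1.3% or above, every replicate too, limit read from the data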
Target sequence (Q9HCT0 whole entry, looked up): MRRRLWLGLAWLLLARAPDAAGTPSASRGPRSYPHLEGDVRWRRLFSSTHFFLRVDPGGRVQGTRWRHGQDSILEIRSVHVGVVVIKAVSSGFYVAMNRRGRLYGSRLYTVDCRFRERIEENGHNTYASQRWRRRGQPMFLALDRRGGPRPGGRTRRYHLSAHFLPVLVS
The depositor's hits bear a star. Hits are enriched below; roughly 1.7% of the tested compounds scored in any of these assays.

What do the screens show for `CC(CN1CCOCC1)(NS(=O)(=O)c1ccccc1)c1ccccc1` (stereo not drawn)?
Vif inh: -2.9; F508del corr: -0.8; FGF22 binding: 0.2

Results for COc1cc(NC(=O)COC(=O)c2n[nH]c3ccccc23)c(C)cc1[N+](=O)[O-] ?
Vif inh: -4.5; F508del corr: 19.6*; FGF22 binding: -0.1

What do the screens show for `C[C@@H]1CN([C@H](C)CO)C(=O)CCCn2nncc2CO[C@@H]1CN(C)Cc1ccc(C(=O)O)cc1`?
F508del corr: -3.4; FGF22 binding: -0.3

How did CC(=O)NC[C@@H]1[C@H](c2ccc(C3=CCCC3)cc2)[C@H](CO)N1C(=O)NC(C)C do in these assays?
F508del corr: 0.3; FGF22 binding: -0.1

Results for COc1ccc(CN(C)C[C@@H]2Oc3ccc(N(C)C)cc3CC(=O)N([C@H](C)CO)C[C@H]2C)cc1 ?
F508del corr: -2.5; FGF22 binding: -0.3

How did Nc1nc(COc2ccccc2)cs1 do in these assays?
Vif inh: -4.7; F508del corr: 0.3; FGF22 binding: 0.0

What do the screens show for `COCC(=O)N1[C@@H]2CN(C(=O)Nc3cc(F)ccc3F)c3ccccc3[C@@H]2[C@@H]1CO`?
F508del corr: 0.2; FGF22 binding: -0.3

What do the screens show for `O=C(O)CSc1nnnn1C1CCCCC1`?
Vif inh: -4.3; F508del corr: 0.6; FGF22 binding: 43.3*

How did O=C(C[C@@H]1CC[C@H]2[C@@H](COC[C@H](O)CN2Cc2cccc(F)c2)O1)NCCc1ccncc1 do in these assays?
F508del corr: 1.5; FGF22 binding: -0.1

How did COCC(=O)N[C@H]1C=C[C@@H](CC(=O)NCc2ccc(Cl)cc2)O[C@H]1CO do in these assays?
F508del corr: 0.3

What do the screens show for `CCOC(=O)Sc1nc2ncncc2[nH]1`?
Vif inh: 4.0; F508del corr: -3.7; FGF22 binding: 43.3*

What do the screens show for `O=C(C[C@H]1CC[C@H](NC(=O)CN2CCOCC2)[C@H](CO)O1)NCCc1ccccc1`?
F508del corr: -4.2; FGF22 binding: -0.2

What do the screens show for `CCC(=O)Nc1ccc2c(c1)C(=O)N(C)C[C@H](OC)[C@H](C)CN(CC1CC1)[C@@H](C)CO2`?
F508del corr: -2.6; FGF22 binding: -0.1

What do the screens show for `O=C(/C(=C\c1ccccc1)c1nc2ccccc2[nH]1)c1ccc(Cl)cc1`?
Vif inh: 2.3

What do the screens show for `COc1ccc(CCC(=O)N2CCN(S(=O)(=O)c3ccc(OC(F)(F)F)cc3)CC2)cc1`?
Vif inh: -5.9; F508del corr: 15.7*; FGF22 binding: -0.1

Results for COc1cccc(C#Cc2ccc([C@@H]3[C@H]4CN(C(=O)c5ccccc5)CC(=O)N4[C@H]3CO)cc2)c1 ?
F508del corr: 6.5; FGF22 binding: -0.9

How did CN(C(=O)CS(=O)(=O)Cc1ccccc1Cl)c1ccccc1 do in these assays?
Vif inh: 43.3; F508del corr: 0.3; FGF22 binding: 43.3*

How did COc1ccccc1CCc1nnc(CCC(=O)N(C)Cc2ccncc2C)o1 do in these assays?
Vif inh: 2.9; F508del corr: -2.1; FGF22 binding: 0.2

What do the screens show for `Cc1ccc(S(=O)(=O)N2CCN(C(=O)c3n[nH]c(=O)c4ccccc34)CC2)c(C)c1`?
Vif inh: 52.6*; F508del corr: 0.7; FGF22 binding: -0.2

What do the screens show for `COc1cccc(OCCSc2nc3ccccc3c(=O)[nH]2)c1`?
Vif inh: 2.8; F508del corr: 0.8; FGF22 binding: 43.4*

What do the screens show for `O=C(NC[C@H]1CC[C@H]2[C@H](CN2C(=O)CN2CCOCC2)O1)NC1CCCCC1`?
F508del corr: 0.3

How did O=C(C[C@@H]1C[C@@H]2c3cc(NC(=O)Cc4ccncc4)ccc3O[C@@H]2[C@H](CO)O1)NCc1cccnc1 do in these assays?
F508del corr: 2.2; FGF22 binding: -0.3

How did CCC(=O)Nc1ccc2c(c1)OC[C@@H](C)N(CC1CCOCC1)C[C@H](C)[C@H](OC)CN(C)C2=O do in these assays?
F508del corr: 0.9; FGF22 binding: -0.1

What do the screens show for `CCCn1c(SCC(=O)Nc2cc(C)on2)n[nH]c1=O`?
Vif inh: 20.2; F508del corr: 1.1; FGF22 binding: 0.0

What do the screens show for `CCn1cc(/C=C/c2cc[n+](C)cc2)c2ccccc21`?
F508del corr: 7.9; FGF22 binding: -0.2

Results for CSc1ccc(CN(C)CC(=O)NCCc2ccccc2)cc1 ?
Vif inh: 69.3*; F508del corr: 0.5; FGF22 binding: -0.4

Results for Cc1ccccc1NC(=O)Nc1ccccc1C(=O)NCc1ccccc1 ?
Vif inh: -0.8

What do the screens show for `S=C(c1c[nH]c2ccccc12)N1CCCC1`?
Vif inh: 1.2; F508del corr: 1.0; FGF22 binding: -0.2

Results for Cc1noc(C)c1S(=O)(=O)N(C)C[C@H]1Oc2ccc(NC(=O)Nc3ccccc3)cc2CC(=O)N([C@@H](C)CO)C[C@H]1C ?
F508del corr: 1.1

What do the screens show for `COc1ccc(NC(=O)Nc2ccc3c(c2)C(=O)N([C@H](C)CO)C[C@@H](C)[C@H](CN(C)C(=O)NC2CCCCC2)OCCCC[C@H](C)O3)cc1`?
F508del corr: -0.5; FGF22 binding: 14.7*

How did COc1ccccc1N(CC(=O)N(c1ccccc1)C(C)C)S(=O)(=O)c1cccs1 do in these assays?
Vif inh: -2.5; F508del corr: 2.9; FGF22 binding: -0.1

How did COc1ccc2nc(Nc3nc4cc5c(cc4s3)OCO5)sc2c1 do in these assays?
Vif inh: 4.9

What do the screens show for `C/C(N)=C(/C#N)C(=O)CSc1nnc(-c2ccccc2)n1C`?
Vif inh: -0.1; F508del corr: -4.1; FGF22 binding: -0.5

What do the screens show for `COc1ccccc1CNC(=O)C[C@H]1CC[C@@H]2[C@@H](COc3ccc(NC(=O)Nc4ccc(F)c(F)c4)cc3C(=O)N2C)O1`?
F508del corr: -1.5; FGF22 binding: 0.0

Results for Clc1cccc(-c2ccc3ncnc(NCc4cccnc4)c3c2)c1 ?
Vif inh: -5.2; F508del corr: -2.8; FGF22 binding: -0.1

What do the screens show for `CCOC(=O)C1=C(O)/C(=C/c2ccc(OCC(=O)O)c(OCC)c2)SC1=Nc1ccccc1`?
Vif inh: -3.8; F508del corr: -1.6; FGF22 binding: 43.0*

Results for COC(=O)/C(=C\c1cc(OC)c(OC)c(OC)c1)c1nc2ccccc2[nH]1 ?
Vif inh: 5.2; F508del corr: -4.8; FGF22 binding: 43.5*

How did N#CC1=C(N)Oc2cc(N)ccc2C1c1cccc(F)c1 (stereo not drawn) do in these assays?
Vif inh: -10.4; F508del corr: 10.3*; FGF22 binding: -0.2

Results for COc1cc2nc3n(c(=O)c2cc1OC)-c1cc2ccccc2cc1C(=O)NC3Cc1ccccc1 (stereo not drawn) ?
F508del corr: -0.6; FGF22 binding: -0.2

Results for COc1ccc(S(=O)(=O)N2c3cc(Cl)ccc3Oc3nc4ccccc4nc32)cc1 ?
Vif inh: 58.0*

Results for C[C@H](CO)N1C[C@H](C)[C@@H](CN(C)C(=O)Cc2ccccn2)Oc2ncc(C#CC3CCCCC3)cc2C1=O ?
F508del corr: 2.4; FGF22 binding: 0.2

How did CCCC(=O)Nc1ccc2c(c1)C(=O)NC2=O do in these assays?
F508del corr: 0.0; FGF22 binding: 0.0
